According to PubChem BioAssay (EPA / NIEHS):
More than one record can exist for a structure, and the calls need not agree. Active and inactive are the calls of the source. How the source made its calls: active means hit-call score of the fitted dose curve at least 0.9, where 1 is the maximum; inactive means score below 0.9.

Tests used:
[1] = target: Transcription factor E2F1 (Homo sapiens) (UniProt Q01094); assay: ATG_E2F_CIS: Attagene CIS-FACTORIAL HepG2 Assay for human E2F Transcription Factor 1 (AID 2282935); details: HepG2 Attagene cis-reporter, E2F reporter RNA transcripts; actives raise or lower the signal
Method in brief: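 In this cis-factorial format, endogenous factor activity drives transfected reporters in HepG2; transcripts collected at 24 h are quantified by fluorescence after RT-PCR and capillary separation.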

[2] = ATG_E_Box_CIS: Attagene CIS-FACTORIAL HepG2 Assay for human Enhancer Box (E-box) (AID 2282936); details: HepG2 E-box cis-reporter transcription, actives raise or lower the signal
Method in brief: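 Measured 24 h post-dosing in HepG2 cells transfected with multiple cis-regulated reporter units, signal being reporter mRNA induction detected by fluorescent RT-PCR with capillary electrophoresis; gain or loss fitted against DMSO.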

[3] = ATG_M_61_CIS: Attagene CIS-FACTORIAL HepG2 Assay for M61 Transcription Factor (Internal Marker) (AID 2282937); details: HepG2 Attagene CIS-FACTORIAL M61 internal marker reporter; actives raise or lower the signal
Method in brief: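 HepG2 cells transiently transfected with multiplexed cis-promoter reporter units reporting endogenous transcription factor activity, measured 24 h after dosing. Reporter mRNA quantified by RT-PCR and capillary electrophoresis; bidirectional fit against DMSO baseline.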

[4] = ATG_EGR_CIS: Attagene CIS-FACTORIAL HepG2 Assay for human Early Growth Response 1 (EGR1) (AID 2282938); details: HepG2 Attagene CIS-FACTORIAL EGR reporter mRNA; actives raise or lower the signal
Method in brief: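 HepG2 cells transiently transfected with cis-element-driven multiplexed reporter units, dosed for 24 h. EGR1-element reporter mRNA quantified by RT-PCR, 6-FAM labelling, HpaI digestion and capillary electrophoresis; bidirectional fit versus DMSO.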

[5] = ATG_M_19_CIS: Attagene CIS-FACTORIAL HepG2 Assay for M19 Transcription Factor (Internal Marker) (AID 2282939); details: HepG2 Attagene CIS-FACTORIAL M19 internal marker reporter; actives raise or lower the signal
Method in brief: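 Signals come from fluorescence of labelled reporter-specific PCR fragments resolved by capillary electrophoresis, following 24 h treatment of HepG2 cells transfected with cis-promoter reporter units; activity was fitted in both directions relative to DMSO.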

[6] = ATG_ERE_CIS: Attagene CIS-FACTORIAL HepG2 Assay for Estrogen Response Element (ERE) (AID 2282940); details: HepG2 ERE cis-reporter, Attagene RNA transcript; actives raise or lower the signal
Method in brief: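 Fluorescence of capillary-separated, FAM-labelled reporter cDNA fragments indicates reporter mRNA levels in HepG2 cells exposed to chemicals for 24 h. Transient transfection with cis-regulated units; data fitted in both directions against DMSO.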

[7] = ATG_Ets_CIS: Attagene CIS-FACTORIAL HepG2 Assay for human Erythroblast Transformation Specific (ETS) (AID 2282941); details: HepG2 ETS cis-reporter transcription, actives raise or lower the signal
Method in brief: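 RT-PCR/capillary electrophoresis fluorescence read-out of reporter mRNA; HepG2 transient multi-reporter transfection; 24 h compound exposure; gain or loss of signal fitted bidirectionally relative to DMSO.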

[8] = target: Hepatocyte nuclear factor 3-beta (Homo sapiens) (UniProt Q9Y261); assay: ATG_FoxA2_CIS: Attagene CIS-FACTORIAL HepG2 Assay for human Forkhead box A2 (FOXA2) (AID 2282942); details: HepG2 cis-reporter transcription factor activity, 24 h; actives raise or lower the signal
Method in brief: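 HepG2 transiently transfected with a multiplexed cis-promoter reporter library read endogenous FOXA2 activity. After 24 h compound exposure, reporter mRNA was quantified by RT-PCR, HpaI digestion and capillary electrophoresis. Bidirectional fit against DMSO.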

[9] = ATG_FoxO_CIS: Attagene CIS-FACTORIAL HepG2 Assay for human Forkhead box O (FoxO) (AID 2282943); details: HepG2 Attagene cis-reporter, FoxO element, mRNA; actives raise or lower the signal
Method in brief: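 HepG2 cells transiently transfected with cis-promoter-driven multiple reporter transcription units; 24 h after chemical dosing, reporter mRNA quantified by RT-PCR, fluorescent primer extension, HpaI digestion and capillary electrophoresis. Bidirectional fitting versus DMSO baseline.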

[10] = ATG_GATA_CIS: Attagene CIS-FACTORIAL HepG2 Assay for human GATA Binding Protein (AID 2282944); details: HepG2 GATA cis-element reporter, Attagene multiplex mRNA; actives raise or lower the signal
Method in brief: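 After transfecting HepG2 cells with multiple cis-regulated reporter units, chemicals are dosed for 24 h; isolated RNA undergoes RT-PCR and fluorescent labeling before capillary electrophoresis, with activity expressed against DMSO.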

[11] = ATG_GLI_CIS: Attagene CIS-FACTORIAL HepG2 Assay for human Zinc Finger Protein GLI1 (AID 2282945); details: HepG2, Attagene cis-factorial reporter mRNA, GLI element; actives raise or lower the signal
Method in brief: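 HepG2 cells transiently transfected with cis-promoter multiplexed reporter units report endogenous transcription factor activity. After 24 h chemical exposure, reporter mRNA was quantified by RT-PCR, 6-FAM labelling, HpaI digestion and capillary electrophoresis, with bidirectional fitting against DMSO.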

[12] = target: Bile acid receptor (Homo sapiens) (UniProt Q96RI1); assay: ATG_IR1_CIS: Attagene CIS-FACTORIAL HepG2 Assay for human Nuclear Receptor Subfamily 1 Group H Member 4 (NR1H4), IR1 submotif (AID 2282946); details: IR1 reporter transcription, actives raise or lower the signal
Method in brief: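 Readout: reporter transcript levels by RT-PCR with fluorescent capillary electrophoresis, from HepG2 cells transiently transfected with multiplexed cis-regulated reporters and dosed 24 h. Gain- or loss-of-signal fitted versus DMSO negative control.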

[13] = ATG_GRE_CIS: Attagene CIS-FACTORIAL HepG2 Assay for human Glucocorticoid Response Elements (GRE) (AID 2282947); details: HepG2 GRE cis-reporter, Attagene multiplex mRNA; actives raise or lower the signal
Method in brief: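 HepG2, transient cis-reporter transfection, 24 h. Reporter mRNA: RT-PCR then CE, fluorescence. Fit both directions vs DMSO.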

[14] = ATG_ISRE_CIS: Attagene CIS-FACTORIAL HepG2 Assay for human Interferon Regulatory Factor 1 (IRF1) binding to an Interferon-Stimulated Response Element (ISRE) (AID 2282948); details: HepG2 ISRE cis-reporter (Attagene), mRNA transcription readout; actives raise or lower the signal
Method in brief: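 Read-out: fluorescent RT-PCR products resolved by capillary electrophoresis, reporting endogenous transcription factor activity via ISRE-driven reporter mRNA in transfected HepG2 cells dosed for 24 h; gain or loss fitted relative to DMSO.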

[15] = ATG_M_32_CIS: Attagene CIS-FACTORIAL HepG2 Assay for M32 Transcription Factor (Internal Marker) (AID 2282949); details: HepG2 Attagene cis-factorial M32 reporter, mRNA; actives raise or lower the signal;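 further: background control marker of the multiplexed CIS panel rather than a real target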
Method in brief: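 Transient MRTU transfection of HepG2; 24 h compound treatment; TriZol RNA, oligo(dT) RT, reporter PCR, 6-FAM primer extension, HpaI cut, CE. Gain/loss of signal vs DMSO.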

[16] = ATG_M_06_CIS: Attagene CIS-FACTORIAL HepG2 Assay for M06 Transcription Factor (Internal Marker) (AID 2282950); details: HepG2 Attagene CIS-FACTORIAL M06 internal marker reporter; actives raise or lower the signal
Method in brief: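 HepG2 liver cells, 24 h exposure. Reporter transcripts from transfected cis-element constructs quantified by RT-PCR/capillary electrophoresis fluorescence. Bidirectional curve fit against DMSO.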

[17] = target: Hypoxia-inducible factor 1-alpha (Homo sapiens) (UniProt Q16665); assay: ATG_HIF1a_CIS: Attagene CIS-FACTORIAL HepG2 Assay for human Hypoxia Inducible Factor 1 (HIF1A) (AID 2282951); details: HepG2 Attagene cis-factorial HIF1a reporter transcription; actives raise or lower the signal
Method in brief: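 HepG2 cells transiently transfected with multiple cis-regulated reporter transcription units measure endogenous transcription factor activity. After 24 h exposure, reporter mRNA is quantified by RT-PCR with 6-FAM labelling, HpaI digestion and capillary electrophoresis. Bidirectional fitting against DMSO.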

[18] = target: Hepatocyte nuclear factor 6 (Homo sapiens) (UniProt Q9UBC0); assay: ATG_HNF6_CIS: Attagene CIS-FACTORIAL HepG2 Assay for human Hepatocyte Nuclear Factor 6 (HNF6) (AID 2282952); details: HepG2 Attagene cis-factorial HNF6 reporter transcription; actives raise or lower the signal
Method in brief: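 Readout: fluorescent reporter-transcript fragments resolved by capillary electrophoresis after RT-PCR, reflecting endogenous factor activity in transfected HepG2. Exposure 24 h. Gain or loss of signal fitted bidirectionally against DMSO.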

[19] = target: Heat shock factor protein 1 (Homo sapiens) (UniProt Q00613); assay: ATG_HSE_CIS: Attagene CIS-FACTORIAL HepG2 Assay for human Heat Shock Transcription Factor 1 (HSE) (AID 2282953); details: HepG2 HSE cis-reporter, Attagene RNA transcription; actives raise or lower the signal
Method in brief: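 Endogenous transcription factor activity captured via cis-promoter reporter units transfected into HepG2; treatment lasted 24 h. Fluorescence intensity of reporter fragments analysed with bidirectional curve fitting, DMSO baseline.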

[20] = ATG_MRE_CIS: Attagene CIS-FACTORIAL HepG2 Assay for human Metal Responsive Element (MRE) (AID 2282954); details: HepG2 MRE cis-reporter transcription, Attagene multiplex; actives raise or lower the signal
Method in brief: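 Readout: capillary electrophoresis of 6-FAM-labelled, HpaI-digested RT-PCR reporter products. System: HepG2 cells carrying transient multiplexed cis reporters, dosed 24 h. Analysis: bidirectional fit, DMSO baseline.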

Measured: AC50

Sequence of Transcription factor E2F1 (Homo sapiens) (Q01094 whole entry, looked up): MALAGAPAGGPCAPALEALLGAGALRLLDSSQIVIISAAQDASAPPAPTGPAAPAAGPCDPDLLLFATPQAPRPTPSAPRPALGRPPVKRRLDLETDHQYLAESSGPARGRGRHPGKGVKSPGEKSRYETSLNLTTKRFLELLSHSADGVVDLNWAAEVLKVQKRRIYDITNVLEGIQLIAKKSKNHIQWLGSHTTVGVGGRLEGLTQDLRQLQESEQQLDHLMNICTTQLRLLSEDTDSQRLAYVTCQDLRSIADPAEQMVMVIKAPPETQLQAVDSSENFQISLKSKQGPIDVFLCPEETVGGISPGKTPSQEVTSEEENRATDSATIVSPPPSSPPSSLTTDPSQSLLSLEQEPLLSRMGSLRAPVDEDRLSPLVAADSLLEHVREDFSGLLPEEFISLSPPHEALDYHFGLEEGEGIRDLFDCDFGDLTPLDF
Sequence of Heat shock factor protein 1 (Homo sapiens) (Q00613 whole entry, looked up, the tested form may be a part): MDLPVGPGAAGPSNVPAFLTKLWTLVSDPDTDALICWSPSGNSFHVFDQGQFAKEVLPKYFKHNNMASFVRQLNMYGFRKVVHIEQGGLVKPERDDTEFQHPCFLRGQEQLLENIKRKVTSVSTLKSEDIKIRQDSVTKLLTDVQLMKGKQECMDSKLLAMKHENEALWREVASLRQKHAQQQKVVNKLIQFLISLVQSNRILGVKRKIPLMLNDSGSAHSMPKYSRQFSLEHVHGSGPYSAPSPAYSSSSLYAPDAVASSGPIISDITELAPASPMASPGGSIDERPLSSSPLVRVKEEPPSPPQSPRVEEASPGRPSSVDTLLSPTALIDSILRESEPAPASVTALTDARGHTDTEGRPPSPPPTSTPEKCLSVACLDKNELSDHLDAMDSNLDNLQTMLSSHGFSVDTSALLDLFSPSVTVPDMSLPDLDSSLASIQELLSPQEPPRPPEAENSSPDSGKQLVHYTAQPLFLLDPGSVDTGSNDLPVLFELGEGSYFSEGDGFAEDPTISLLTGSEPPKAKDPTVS
Sequence of Hepatocyte nuclear factor 6 (Homo sapiens) (Q9UBC0 whole entry, looked up, the tested form may be a part): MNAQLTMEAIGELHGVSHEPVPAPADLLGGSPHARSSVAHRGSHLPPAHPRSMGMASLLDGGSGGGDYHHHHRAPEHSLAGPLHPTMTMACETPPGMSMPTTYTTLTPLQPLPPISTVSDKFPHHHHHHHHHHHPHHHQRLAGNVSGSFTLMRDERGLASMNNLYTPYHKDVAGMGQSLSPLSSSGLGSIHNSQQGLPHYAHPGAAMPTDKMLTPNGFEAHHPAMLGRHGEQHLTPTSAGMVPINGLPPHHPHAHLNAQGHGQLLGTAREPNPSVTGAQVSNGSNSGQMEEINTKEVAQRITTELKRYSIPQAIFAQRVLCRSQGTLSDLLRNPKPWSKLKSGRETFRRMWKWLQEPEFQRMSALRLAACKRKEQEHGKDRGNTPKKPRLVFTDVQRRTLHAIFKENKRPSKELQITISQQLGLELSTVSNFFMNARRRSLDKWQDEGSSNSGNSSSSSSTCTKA
Sequence of Hepatocyte nuclear factor 3-beta (Homo sapiens) (Q9Y261 whole entry, looked up): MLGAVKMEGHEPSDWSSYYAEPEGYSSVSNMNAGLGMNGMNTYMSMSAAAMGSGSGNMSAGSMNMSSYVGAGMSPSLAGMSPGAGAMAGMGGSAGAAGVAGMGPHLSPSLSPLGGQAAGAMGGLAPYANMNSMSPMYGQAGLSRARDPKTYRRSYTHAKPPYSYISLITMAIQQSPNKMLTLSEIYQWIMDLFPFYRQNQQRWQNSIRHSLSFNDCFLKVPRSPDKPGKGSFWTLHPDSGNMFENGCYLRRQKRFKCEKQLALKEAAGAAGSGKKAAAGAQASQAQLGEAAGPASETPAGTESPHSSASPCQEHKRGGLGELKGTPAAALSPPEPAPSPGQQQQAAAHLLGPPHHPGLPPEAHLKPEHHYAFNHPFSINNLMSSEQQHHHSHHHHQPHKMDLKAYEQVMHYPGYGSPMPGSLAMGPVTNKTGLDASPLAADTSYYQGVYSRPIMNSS
Sequence of Hypoxia-inducible factor 1-alpha (Homo sapiens) (Q16665 whole entry, looked up): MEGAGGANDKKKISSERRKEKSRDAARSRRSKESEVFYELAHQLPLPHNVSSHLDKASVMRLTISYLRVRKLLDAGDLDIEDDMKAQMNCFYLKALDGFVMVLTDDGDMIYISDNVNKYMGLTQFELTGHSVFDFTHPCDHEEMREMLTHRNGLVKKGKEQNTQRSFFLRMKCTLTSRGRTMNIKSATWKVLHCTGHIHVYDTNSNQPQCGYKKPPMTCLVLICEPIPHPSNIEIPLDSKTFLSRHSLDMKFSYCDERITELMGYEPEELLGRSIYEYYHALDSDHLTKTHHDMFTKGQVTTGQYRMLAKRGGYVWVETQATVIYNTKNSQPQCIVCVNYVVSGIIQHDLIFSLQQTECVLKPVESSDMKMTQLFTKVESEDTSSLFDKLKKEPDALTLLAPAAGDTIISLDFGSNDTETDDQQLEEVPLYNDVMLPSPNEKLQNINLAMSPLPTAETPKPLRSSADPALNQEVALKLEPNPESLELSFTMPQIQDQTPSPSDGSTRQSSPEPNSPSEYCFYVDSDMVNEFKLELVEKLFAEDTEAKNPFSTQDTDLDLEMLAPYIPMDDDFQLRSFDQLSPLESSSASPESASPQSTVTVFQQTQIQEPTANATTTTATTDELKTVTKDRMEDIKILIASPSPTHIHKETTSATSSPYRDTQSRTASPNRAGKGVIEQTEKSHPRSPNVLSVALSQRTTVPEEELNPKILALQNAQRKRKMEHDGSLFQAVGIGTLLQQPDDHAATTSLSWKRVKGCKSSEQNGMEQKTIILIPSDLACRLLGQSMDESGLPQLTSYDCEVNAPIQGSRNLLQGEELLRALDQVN
Sequence of Bile acid receptor (Homo sapiens) (Q96RI1 whole entry, looked up): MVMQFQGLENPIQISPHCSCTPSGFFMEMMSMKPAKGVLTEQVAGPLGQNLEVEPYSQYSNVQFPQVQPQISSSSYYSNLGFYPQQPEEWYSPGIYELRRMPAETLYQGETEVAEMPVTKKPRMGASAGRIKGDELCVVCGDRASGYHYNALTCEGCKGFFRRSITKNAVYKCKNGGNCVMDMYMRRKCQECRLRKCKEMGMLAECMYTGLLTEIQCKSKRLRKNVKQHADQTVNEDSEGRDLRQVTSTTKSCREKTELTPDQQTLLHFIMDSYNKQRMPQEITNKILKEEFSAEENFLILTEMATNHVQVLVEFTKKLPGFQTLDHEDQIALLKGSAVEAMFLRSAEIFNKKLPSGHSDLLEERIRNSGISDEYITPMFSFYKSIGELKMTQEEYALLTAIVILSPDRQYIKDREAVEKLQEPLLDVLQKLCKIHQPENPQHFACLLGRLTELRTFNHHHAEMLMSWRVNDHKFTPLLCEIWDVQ

CCCN(CCC)c1c([N+](=O)[O-])cc(C(F)(F)F)c(N)c1[N+](=O)[O-]
active: [9] 50 µM | [17] 13 µM | [18] 50 µM | [19] 81 µM | [20] 32.5 µM
inactive: [1] | [2] | [3] | [4] | [5] | [6] | [7] | [8] | [10] | [11] | [12] | [13] | [14] | [15] | [16]

C#C[C@]1(O)CC[C@H]2[C@@H]3CCC4=CC(=O)CC[C@@H]4[C@H]3CC[C@@]21CC
active: [17] 3.15 µM
inactive: [1] | [2] | [3] | [4] | [5] | [7] | [8] | [9] | [10] | [11] | [13] | [14] | [15] | [16] | [17] | [18] | [20]

CCOC(=O)C(C)Oc1ccc(Oc2nc3ccc(Cl)cc3o2)cc1 (stereo unspecified)
inactive: [1] | [2] | [3] | [4] | [5] | [7] | [8] | [9] | [10] | [11] | [12] | [13] | [14] | [15] | [16] | [17] | [18] | [19] | [20]

O=C(O)c1ccccc1
inactive: [1] | [2] | [3] | [4] | [5] | [6] | [7] | [8] | [9] | [10] | [11] | [14] | [15] | [16] | [17] | [18] | [20]

COC(=O)c1ccc(I)cc1S(=O)(=O)NC(=O)Nc1nc(C)nc(OC)n1
inactive: [1] | [2] | [3] | [4] | [5] | [7] | [8] | [9] | [10] | [11] | [13] | [14] | [15] | [16] | [17] | [18] | [19] | [20]

CCOC(=O)[C@H](C)Oc1ccc(Oc2nc3ccc(Cl)cc3o2)cc1
inactive: [1] | [2] | [3] | [4] | [5] | [7] | [8] | [9] | [10] | [11] | [12] | [13] | [14] | [15] | [16] | [17] | [18] | [19] | [20]
